# High-throughput results (PubChem BioAssay)
# Hits are enriched below; roughly 8.8% of the tested compounds scored in any of these assays.
# HT1080NT lethal: qHTS for induction of synthetic lethality in tumor cells producing 2HG: qHTS for the HT-1080-NT fibrosarcoma cell line; AID 686970, 2013; Potency, µM (highest dose often 46.1 µM), inactives show at the top dose activity, negative = less viability, hits mostly cytotoxic; HT-1080-NT fibrosarcoma viability, CellTiter-Glo ATP luminescence, 48 h; 360,000 tested, 1.6% active;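 further: NT is the 2HG producing partner of a matched IDH1 knockdown line; potency means the concentration at half of the fitted maximal effect; 0% = DMSO-treated cells and -100% = media-only wells without cells; nearly all actives have a fitted effect of over 55% in size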
#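 A 48-hour cytotoxicity screen used HT-1080-NT cells plated 2 hours before compound delivery. ATP-based CellTiter-Glo luminescence measured viability, normalized to DMSO and no-cell controls.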
# IL1B secr inh: qHTS for Inhibitors of Inflammasome Signaling: IL-1-beta AlphaLISA Primary Screen; 360,000 tested, 4.7% active; activity change, % at 57.5 µM; THP-1 LPS/ATP IL-1B secretion, AlphaLISA, 16 h; stronger effect = lower value; in the data active means activity change below about -50%; inconclusive means mostly about -30% to -49%
#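 Secreted IL-1B measured by AlphaLISA bead assay after 16 h compound exposure of THP-1 cells; compounds (final up to 57.5 uM) added 1 h before LPS (250 ng/mL) and ATP (1.25 mM) stimulation; lower signal means less secretion.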
# HT1080 IDH1KD tx: qHTS for induction of synthetic lethality in tumor cells producing 2HG: qHTS for the HT-1080-IDH1KD cell line | Potency, µM (doses to about 46.1 µM), inactives show at the top dose activity, negative = toxicity, usual class: cytotoxic | HT-1080 IDH1 knockdown viability, ATP luminescence, 48 h | 360,000 tested, 2% active | AID 686971, 2013;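 further: potency means the concentration at half of the fitted maximal effect; 0% = DMSO wells and -100% = cell-free medium wells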
#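 Viability of IDH1-knockdown HT-1080 fibrosarcoma cells was assessed by CellTiter-Glo after 48 h at 37 °C with titrated compound; concentration-effect curves were classified by fit quality and response size.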
# KB-V1 cytotox: qHTS assay for MDR1-selective chemotherapeutics: Primary screen using the drug-selected MDR subline cells KB-V1; Potency, µM (top dose mostly 46.1 µM), hits mostly cytotoxic; KB-V1 MDR cells viability, CellTiter-Glo, 72 h; AID 1347076, 2019; 400,000 tested, 3.4% active; further: potency means the concentration at half of the fitted maximal effect; nearly all actives have a fitted effect of over 60% in size
#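 KB-V1 cells (P-gp-expressing MDR subline of KB-3-1) in phenol-red-free DMEM with 10% FBS were exposed to library compounds over a concentration series for 72 h at 37 degrees C. Viability read by CellTiter-Glo luminescence; concentration-effect curves fitted after normalization.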
# KB-3-1 cytotox: qHTS assay for MDR1-selective chemotherapeutics: Primary screen using the parental adenocarcinoma cell KB-3-1 | KB-3-1 viability, CellTiter-Glo ATP luminescence, 72 h | Potency, µM (titrated, usually from 46.1 µM), actives largely listed as cytotoxic | 400,000 tested, 1.4% active; further: potency means the concentration at half of the fitted maximal effect; nearly all actives have a fitted effect of over 60% in size
#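 KB-3-1 parental drug-naive adenocarcinoma cells in DMEM/10% FBS, incubated 72 h at 37 C with pin-transferred compounds across a concentration series. Viability by CellTiter-Glo luminescence; concentration-response curves fitted after normalization.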
# * = called active by the depositor; i = inactive; ? = inconclusive; · = no result shown; [ ] = remark or other dose. Unless noted, the call rests on the fitted dose curve; in most records, active means well fitted curve in the direction sought with a large enough effect; inconclusive means small, poorly fitted or top-dose-only effect, or another doubt; inactive means no such curve, though single readings can be large; an effect the other way counts as inactive or inconclusive. Unless noted, on the % scale 0 is the no-effect control and ±100 the full control effect.
SMILES,HT1080NT lethal,IL1B secr inh,HT1080 IDH1KD tx,KB-V1 cytotox,KB-3-1 cytotox
O=C(OCC(=O)N1CCc2ccccc21)c1cc(S(=O)(=O)N2CCOCC2)ccc1F,-2.6%,-20.0,-6.7%,i,i
COc1cc(C(O)c2nc(-c3ccccc3)cs2)ccc1F (configuration not stated),?,-20.1,-76.8%,?,?
S=C(c1ccc2c(c1)OCO2)N1CCN(c2cccc(Cl)c2)CC1,?,31.1,3.26µM*,?,4.11µM*
COc1cc(-c2ccc(N3C(c4ccsc4)=Cc4ccc(F)cc4C3c3c[nH]c4ccc(C#N)cc34)cc2)cc(OC)c1OC (configuration not stated),-1.2%,6.1,-0.2%,i,i
Cc1cc(F)ccc1-c1cc(C(=O)Nc2ccccc2)[nH]n1,-9.8%,-13.8,-17.4%,i,i
O=C(c1ccc(S(=O)(=O)N2CCOCC2)cc1)N1CCN(c2cccc(Cl)c2)CC1,-1.3%,0.0,-1.6%,14.6µM*,i
CCN(CC)S(=O)(=O)c1ccc(N/N=C(\C)c2ccncc2)nc1,-13.1%,-5.3,-12.0%,i,i
COc1ccc(C2NCCc3c2[nH]c2ccccc32)cc1CN1CCc2cc(OC)c(OC)cc2C1C (configuration not stated),18.4µM*,0.0,?,i,i
CC(C)(C)OC(=O)N1CCC(c2c(C(=O)NCc3cccc(Cl)c3)cnn2-c2ccc(F)cc2)CC1,·,·,·,i,?
COCCNc1nc(NCc2cccc(OC)c2)c2sc(-c3ccccc3)cc2n1,?,-112.0*,?,i,?
COc1ccc(CNCCS(=O)(=O)NCc2ccc(OC)cc2)cc1,4.0%,34.6,0.2%,i,i
Cc1ccc2nc(N(CCCN(C)C)C(=O)c3ccc(S(=O)(=O)N4CCOCC4)cc3)sc2c1,-14.8%,-13.4,-13.2%,i,i
CC1CN(C(=O)C2CCCCC2)C(C)CN1C(=O)C1CCCCC1 (configuration not stated),21.7%,15.7,21.3%,i,i
C/C=C1\COC(C(=O)NCCN2CCCC2)(C(F)(F)F)C=C1C=C1CCCCC1 (configuration not stated),-9.1%,-77.5*,-13.2%,i,i
COc1ccc(NC(=O)CC2CCCC2)cc1S(=O)(=O)N1CCCCC1,8.4%,15.8,3.8%,i,i
CC1CN(C(=O)C2CCCC2)C(C)CN1C(=O)C1CCCC1 (configuration not stated),2.3%,0.0,-7.3%,10.3µM*,i
CCCCOc1ccc(C)cc1CN(CCO)CCO,-12.2%,-1.5,-1.0%[9.24 µM],i,i
Cc1ccnc(NC(=O)c2ccccc2NC(=O)c2ccc(Cl)cc2Cl)c1,2.91µM*,63.3,4.61µM*,3.26µM*,5.8µM*
Cc1noc(C)c1CSCC(=O)Nc1nc2ccc(F)cc2s1,-0.8%,-17.9,-10.7%,i,i
CCn1c(=O)c(=O)[nH]c2cc(C(=O)NC3CCCc4ccccc43)ccc21 (configuration not stated),?,66.8,?,i,10.3µM*
Cc1c(NS(=O)(=O)c2cc(C(=O)N(C)Cc3ccccc3)ccc2Cl)c(=O)n(-c2ccccc2)n1C,13.4%,-8.1,12.2%,i,i
O=C(Nc1cccc(-c2nnc(-c3ccccc3)o2)c1)c1ccco1,9.2%,14.6,21.0%,2.91µM*,i
CCOc1ccc(C(=O)OCc2cc(=O)n3nc(C(C)C)sc3n2)cc1,·,·,·,i,i
Cc1ccc(-c2csc(NC(=O)CSC3=NCCS3)n2)cc1,-3.6%,?,-2.8%,i,i
COC(=O)C1=C(C(=O)OC)[C@@H]2N(C)c3ccc(OC)cc3[C@@]23C[C@@H](C(=O)OC)N(C(=O)c2ccc(Br)cc2)C3=N1,23.1µM*,9.4,?,?,?
SMILES,HT1080NT lethal,IL1B secr inh,HT1080 IDH1KD tx,KB-V1 cytotox,KB-3-1 cytotox
Cc1cc(N2CCN(C)CC2)nc2ccc(NC(=O)c3ccc(Br)o3)cc12,?,-18.6,?,?,?
COc1cccc(CNC(=O)CCNS(=O)(=O)c2ccc3c(c2)CCCC(=O)N3)c1,·,·,·,i,i
COc1ccc(C(=O)N(Cc2ccco2)Cc2cc3cc(C)ccc3[nH]c2=O)cc1OC,0.7%,?,-2.2%,i,i
COc1ccc(C(C(=O)NC2CCCCC2)N(C(=O)CCl)c2ccc(OC)cc2)cc1 (configuration not stated),1.64µM*,-89.9*,1.16µM*,3.66µM*,5.8µM*
COc1ccc(N2C3=C(CC4=C2CCCC4=O)C(=O)CCC3)cc1,-2.1%,-94.0*,-13.1%,i,i
CCOc1ccc(N(CC(=O)NCc2ccc(F)cc2)C(=O)c2ccco2)cc1,-13.9%,-7.5,-11.5%,16.4µM*,i
CCCCC(=O)Nc1ccc(C(=O)c2ccccc2)cc1,3.9%,-60.3*,-12.4%,i,i
Cc1cc(C)cc(C(O)c2ncc(-c3ccccc3Cl)[nH]2)c1 (configuration not stated),?,0.0,20.6µM*,i,i
Cc1ccsc1/C=N/NC(=O)c1cc(-c2ccncc2)nc2ccccc12,?,-9.6,0.92µM*,?,1.16µM*
CCOC(=O)c1c(CN2CCOCC2)oc2ccc(OC)cc12,-2.9%,-4.1,-0.1%,16.4µM*,i
CCOC(=O)N1CCN(C(=O)CSc2ccc(C(=O)OC)cc2[N+](=O)[O-])CC1,-9.6%,-11.7,0.2%,i,i
CC1CCN(c2nc(-c3cccnc3)nc3scc(-c4ccccc4)c23)CC1,-10.1%,80.6,4.0%,i,i
Cc1ccc(OCCCCN2CCCCC2)c(C)c1,-1.9%,-10.9,-0.4%,i,i
O=C(O)C1CC=CCC1C(=O)N1CCN(c2nc(-c3ccccc3)c3ccccc3n2)CC1 (configuration not stated),-5.5%,-63.4*,-21.8%,i,i
CCCN1CCN(c2cccc(Nc3nn4c(=O)c5ccccc5nc4s3)c2)CC1,·,·,·,i,?
O=C(NCc1ccccc1)C(c1ccccc1F)n1c(=O)c(-c2ccco2)nc2ccccc21 (configuration not stated),-4.1%,-5.3,0.2%,i,i
Cn1c(SCC(=O)c2ccc3c(c2)Cc2ccccc2-3)nnc1-c1cccc(N)c1,3.6%,-5.0,6.2%,16.4µM*,i
COc1ccc(/C=N/Nc2nc(-c3ccc(C)cc3)c(NC(C)=O)s2)cc1OC,15.5%,11.6,3.3%,i,i
CC(C)CC[n+]1ccccc1/C=C/c1ccc(N(C)C)cc1,?,-95.5*,23.1µM*,i,1.46µM*
Cc1cc(-c2nnc(-c3ccccc3)c(-c3ccccc3)n2)c(C)o1,0.2%,?,1.3%,i,i
